Assay [1] can be described thus: qHTS of pediatric cancer cell lines to identify multiple opportunities for drug repurposing: Primary screen for Rh18 cells (AID 1347102). Note: nearly all actives have a fitted effect of over 65% in size. In outline:
(§1)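 Cells (500-1,000/well) rested 5 h, then received compounds for 48 h; metabolically active cells were measured by CellTiter-Glo luminescence. Final concentrations spanned up to 46 µM (MIPE, 11-point) or 0.59 nM-46 µM (NPC, 8-point) in primary screens, 11-point in follow-ups.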
(In general: qHTS replaces the single test concentration by a dilution series.)

The nature of assay [2]: qHTS of pediatric cancer cell lines to identify multiple opportunities for drug repurposing: Primary screen for OHS-50 cells (AID 1347103). Note: nearly all actives have a fitted effect of over 40% in size. The method, boiled down:
as §1

Assay [3] is described as follows: qHTS of pediatric cancer cell lines to identify multiple opportunities for drug repurposing: Primary screen for RD cells (AID 1347104). Note: nearly all actives have a fitted effect of over 55% in size. The method, boiled down: (§2)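 Following a 5-hour attachment period, cells at 500-1,000/well received compounds and were cultured for 48 hours. CellTiter-Glo was added and luminescence read to estimate viable, metabolically active cells.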

A short description of assay [4]: qHTS of pediatric cancer cell lines to identify multiple opportunities for drug repurposing: Primary screen for MG 63 (6-TG R) cells (AID 1347105). Note: nearly all actives have a fitted effect of over 50% in size. The method, boiled down: as §2
The nature of assay [5]: qHTS of pediatric cancer cell lines to identify multiple opportunities for drug repurposing: Primary screen for control Hh wild type fibroblast cells (AID 1347106). Note: nearly all actives have a fitted effect of over 55% in size. In outline: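 Viability after 48 h compound treatment at 37C, 500-1,000 cells/well, read as ATP luminescence with CellTiter-Glo. Primary screens used 11-point (MIPE, 0.78 nM-46 µM) or 8-point (NPC, 0.59 nM-46 µM) final concentrations; follow-up screens used 11-point dilutions.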

Assay [6] in a line: qHTS of pediatric cancer cell lines to identify multiple opportunities for drug repurposing: Primary screen for Rh30 cells (AID 1347107). Note: nearly all actives have a fitted effect of over 75% in size. The method, boiled down: as §1
Assay [7] in a line: qHTS of pediatric cancer cell lines to identify multiple opportunities for drug repurposing: Primary screen for Rh41 cells (AID 1347108). Note: nearly all actives have a fitted effect of over 70% in size. The method, boiled down: as §2
The nature of assay [8]: qHTS of pediatric cancer cell lines to identify multiple opportunities for drug repurposing: Confirmatory screen for A673 cells (AID 1347110).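 Note: cells exposed to compound for 48 h before the viability read; nearly all actives have a fitted effect of over 65% in size.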 The method, boiled down: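 Viability was read as ATP luminescence (CellTiter-Glo) after 48 h of compound exposure at 37 C in A673 cells seeded at 500-1,000/well. Titrations reached 46 uM final, with 11 points in the confirmatory screen. Concentration-response curves were fitted directly.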

A short description of assay [9]: qHTS of pediatric cancer cell lines to identify multiple opportunities for drug repurposing: Confirmatory screen for SK-N-MC cells (AID 1347111).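 Note: cells exposed to compound for 48 h before the readout; nearly all actives have a fitted effect of over 70% in size.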 In outline: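 Seed 500-1,000 cells/well; rest 5 h at 37 degrees C. Pin-transfer compounds, 11-point titration. Incubate 48 h. Add CellTiter-Glo, 15 min RT, read luminescence.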
Assay [10] is described as follows: qHTS of pediatric cancer cell lines to identify multiple opportunities for drug repurposing: Confirmatory screen for NB1643 cells (AID 1347109). Note: nearly all actives have a fitted effect of over 45% in size. In outline:
as §1

SMILES strings stand for the structures. “And” between values parts separate entries of the source, which are not always exact repeats. Identical values can stand only once. Inconclusive results are not listed. The source made the active and inactive calls. Calls come from the whole dose curve; as a rule, active = well fitted curve in the direction sought with a large enough effect; inconclusive = small, poorly fitted or top-dose-only effect, or another doubt; inactive = no such curve, though single readings can be large; an effect the other way counts as inactive or inconclusive.

Experimental findings from PubChem BioAssay (NCATS) are described below.
Potency is the fitted concentration of half-maximal effect.

Regarding `NC(=O)c1cccnc1`, the Potency entry in [1], in [2], in assay [3], in assay [4], in assay [5] and in assay [6] was “inactive” throughout. Further, in assay [7], the Potency result was “inactive”. Moreover, the Potency is 13.1 µM (active) in assay [8] and 14.7 µM (active) in assay [9].

`CN(C)c1ccc(C(=C2C=CC(=[N+](C)C)C=C2)c2ccc(N(C)C)cc2)cc1`: the Potency in assay [1] was 750 nM (active) and 332 nM (active); in assay [2], 978 nM (active) and 217 nM (active); in assay [3], 1.88 µM (active) and 662 nM (active); in assay [4], 2.66 µM (active) and 1.48 µM (active); in assay [5], 8.41 µM (active) and 2.64 µM (active); in [6] it was 11.9 µM (active) and 5.9 µM (active). The Potency was 6.68 µM (active) and 1.66 µM (active) in assay [7]; 1.17 µM (active) in assay [10]; 1.47 µM (active) in assay [8]; 0.737 µM (active) in assay [9].

With `COc1cc(NCc2ccc3nc(N)nc(N)c3c2C)cc(OC)c1OC`, the Potency result in assay [1], in assay [4] and in assay [5] was “inactive” in each case. The Potency is 19300 nM (active) in assay [2]; 4.18 µM (active) and 119 nM (active) in assay [3]; 9.27 µM (active) in assay [10]; 3.29 µM (active) in assay [8]; 0.657 µM (active) in assay [9].

With `O=C(NCC1CN(c2ccc(N3CCOCC3=O)cc2)C(=O)O1)c1ccc(Cl)s1` (stereo unspecified), the Potency result in [1], in [2], in assay [3], in assay [4], in [5] and in assay [6] was “inactive” in each case. Besides, the Potency result in assay [7] was “inactive”. In assay [9], the Potency is 2.93 µM (active).

Take `Cc1cc(NS(=O)(=O)c2ccc(N)cc2)no1`: the Potency entry in assay [1], in assay [2], in assay [3], in [4], in assay [5] and in [6] was “inactive” in each case. In addition, the Potency result in assay [7] is “inactive”.

Regarding `CCCCc1oc2ccc(NS(C)(=O)=O)cc2c1C(=O)c1ccc(OCCCN(CCCC)CCCC)cc1`, the Potency is 18.7 µM (active) in assay [1]; 10.9 µM (active) and 15.5 µM (active) in assay [2]; 18.7 µM (active) and 23.7 µM (active) in assay [3]; 21.1 µM (active) in assay [4]; 23.5 µM (active) in assay [7]. Also, the Potency result in assay [5] is “inactive”.

Turning to `Nc1[nH]c(=O)ncc1F`, the Potency entry in assay [1], in assay [2], in [3], in [4], in [5] and in assay [6] was “inactive” in each case. Besides, the Potency entry in assay [7], in assay [10], in assay [8] and in assay [9] was “inactive” each time.

For the compound `CC(C)C1CCC(C(=O)N[C@H](Cc2ccccc2)C(=O)O)CC1` (stereo partly specified), the Potency result in assay [1], in assay [2], in assay [3], in assay [4], in assay [5] and in assay [6] was “inactive” each time. Besides, the Potency entry in assay [7] was “inactive”.

On to `O=S(=O)(O)CCS`, for which the Potency entry in assay [1], in [2], in assay [3], in assay [4], in assay [5] and in assay [6] was “inactive” each time. For the same compound, the Potency entry in assay [7] and in assay [8] was “inactive” in each case.

`CCCCCCNC(=O)n1cc(F)c(=O)[nH]c1=O`: the Potency entry in [1], in assay [2], in [4], in assay [5], in assay [6] and in assay [7] was “inactive” in each case.

In the case of `CCCc1cc(C(N)=S)ccn1`, the Potency result in assay [1], in assay [2], in [3], in assay [4], in assay [5] and in assay [6] was “inactive” throughout. In addition, the Potency result in assay [7] was “inactive”.

Turning to `CCc1c2c(nc3ccc(OC(=O)N4CCC(N5CCCCC5)CC4)cc13)-c1cc3c(c(=O)n1C2)COC(=O)[C@]3(O)CC`, the Potency in assay [1] is 18.7 µM (active); in assay [2], 769 nM (active); in [4] it was 21.1 µM (active) and 1.48 µM (active); in assay [10], 2.61 µM (active); in [8], 1.17 µM (active); in assay [9], 0.737 µM (active). The Potency entry in assay [5] was “inactive”.

Regarding `COc1ccc(-c2ccc3cc(C(=O)O)ccc3c2)cc1C12CC3CC(CC(C3)C1)C2`, the Potency entry in [1], in assay [3], in assay [5], in assay [6] and in assay [7] was “inactive” each time. In addition, the Potency in assay [2] was 15.3 nM (active); in assay [10] it was 9.27 µM (active); in assay [8], 5.85 µM (active); in [9], 2.61 µM (active).

`CCn1cc(C(=O)O)c(=O)c2cc(F)c(N3CCN(C)CC3)cc21`: the Potency entry in [1], in [2], in [3], in [4], in assay [5] and in assay [6] was “inactive” in each case. Moreover, the Potency entry in assay [7] is “inactive”.

Turning to `Cn1nnc2c(C(N)=O)ncn2c1=O`, the Potency result in assay [1], in [2], in [3], in [4], in [5] and in assay [6] was “inactive” throughout. The Potency result in assay [7], in assay [10], in assay [8] and in assay [9] was “inactive” in each case.

For `COc1cc([C@@H]2c3cc4c(cc3[C@H](O)[C@H]3COC(=O)[C@H]23)OCO4)cc(OC)c1OC`, the Potency entry in assay [1], in assay [3], in assay [4], in assay [5], in assay [6] and in assay [7] was “inactive” in each case. Further, the Potency is 30.9 nM (active) and 1 nM (active) in assay [2]; 0.0329 µM (active) in [10]; 0.104 µM (active) in assay [8]; 0.0329 µM (active) in assay [9].

Consider `COC(=O)Nc1nc2ccc(C(=O)c3ccccc3)cc2[nH]1`, for which the Potency result in assay [1] and in [6] was “inactive” each time. Moreover, the Potency was 138 nM (active) and 1.53 µM (active) in assay [2]; 1.66 µM (active) in assay [3]; 84.1 nM (active) and 935 nM (active) in assay [4]; 1.04 µM (active) in assay [8].

As to `CNNCc1ccc(C(=O)NC(C)C)cc1`, the Potency entry in assay [1], in assay [2], in [3], in assay [4], in [5] and in assay [6] was “inactive” each time. The Potency result in [7] was “inactive”. Moreover, in [8], the Potency was 10.4 µM (active).

Take `Cn1c(=O)c2c(ncn2CC(O)CO)n(C)c1=O` (stereo unspecified): the Potency result in [1], in [2], in assay [3], in assay [4], in assay [5] and in [6] was “inactive” each time. For the same compound, the Potency entry in [7] is “inactive”.

Consider `CC(C)(C)C(=O)OCOP(=O)(COCCn1cnc2c(N)ncnc21)OCOC(=O)C(C)(C)C`, for which the Potency entry in [1], in assay [4], in [5] and in assay [6] was “inactive” each time. In addition, the Potency is 6.17 µM (active) and 30.6 µM (active) in assay [2]; 23.5 µM (active) in assay [3]; 8.27 µM (active) in [10]; 4.65 µM (active) in [8]; 0.329 µM (active) in assay [9].

As to `CNC(=O)c1cc(Oc2ccc(NC(=O)Nc3ccc(Cl)c(C(F)(F)F)c3)cc2)ccn1`, the Potency in assay [1] was 18.7 µM (active); in assay [2], 15.3 µM (active) and 15.5 µM (active); in [3], 18.7 µM (active) and 23.7 µM (active); in [7], 18.7 µM (active); in assay [10], 20.8 µM (active); in assay [8], 23.3 µM (active). Moreover, the Potency result in assay [5] is “inactive”.
